# Laboratory results: PubChem BioAssay (Tox21)
# Results filed as inconclusive are left out. Active and inactive are the calls of the source. Calls follow the shape of the dose curve; as a rule, active = well fitted activation curve with a large enough effect in the repeat runs; inconclusive = weak or mixed curves; inactive = no such curve, though single readings can be large or run the other way.
# Target: Nuclear receptor subfamily 1 group I member 2 (Homo sapiens) (UniProt O75469)
# Assay: Human pregnane X receptor (PXR) small molecule agonists, qHTS assay (AID 1346982); also: nearly all actives have a fitted effect of over 35% in size
# Settings: PXR-Luc HepG2, CYP3A4 luciferase reporter, 24 h; series mostly up to 92.4 µM; activation: at the top concentration
# Excerpt: National Center for Advancing Translational Sciences [NCATS]
# NIH Chemical Genomics Center [NCGC]
# U.S. Environmental Protection Agency [EPA]
# National Institutes of Environmental Health Sciences [NIEHS]
# National Toxicology Program [NTP]
# The human pregnane X receptor (hPXR) regulates the expression of several drug metabolizing enzymes and induction of these proteins is a major mechanism for developing drug resistance in cancer. One such key enzyme catalyzing the drug metabolism is cytochrome P450 3A4 (CYP3A4). Changes in CYP3A4 expression affect drug metabolism, thereby reducing the therapeutic efficacy and altering toxicological response to a drug and which finally causes adverse drug interaction. To screen Tox21 libraries for compounds that activate hPXR-mediated CYP3A4 gene expression, PXR-Luc HepG2 cells were used.
# PXR-Luc HepG2 cells were dispensed at 2,000 per well in 5uL of assay medium containing 5% charcoal-stripped FBS into white solid bottom 1536-well plates (Corning Life Sciences, Corning, NY) using a Multidrop Combi (Thermo Scientific, Waltham, MA) dispenser. The assay plates were incubated at 37 C and 5% CO2 for 5hr, and then 23nL of compounds dissolved in DMSO and positive control were transferred using a Pintool station (Wako, San Diego, CA). The assay plates were incubated at 37C and 5% CO2 for 24hr. For luciferase read, 4uL of ONE-Glo reagent (Promega Corporation, Madison, WI) was added to each well of the assay plates using Flying Reagent Dispenser (FRD, Aurora Discovery, San Diego, CA) and incubated the assay plates at room temperature for 30min. The luminescence signal was quantified using a ViewLux plate reader (Perkin Elmer, Shelton, CT).
# % is scaled to controls: 0 for no effect and ±100 for the full control effect; potency is read from the fitted curve at half-maximal effect.
# Sequence of Nuclear receptor subfamily 1 group I member 2 (Homo sapiens) (O75469 whole entry, looked up): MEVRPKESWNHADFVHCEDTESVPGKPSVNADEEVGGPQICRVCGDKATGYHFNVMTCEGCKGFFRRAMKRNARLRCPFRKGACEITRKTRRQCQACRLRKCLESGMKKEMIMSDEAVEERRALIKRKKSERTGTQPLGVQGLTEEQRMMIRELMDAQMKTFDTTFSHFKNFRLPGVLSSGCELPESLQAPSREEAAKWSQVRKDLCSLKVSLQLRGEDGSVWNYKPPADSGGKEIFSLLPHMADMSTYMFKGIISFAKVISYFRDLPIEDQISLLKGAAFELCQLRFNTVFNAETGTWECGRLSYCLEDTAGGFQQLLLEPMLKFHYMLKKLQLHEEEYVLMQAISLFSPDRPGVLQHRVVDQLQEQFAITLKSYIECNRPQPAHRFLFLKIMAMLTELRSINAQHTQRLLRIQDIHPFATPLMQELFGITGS
SMILES,activation,Potency
O=C1OC(CCN2CCCCC2)OC1(c1ccccc1)c1ccccc1 (stereo not given),-4.23% [at 42.5 µM] (inactive),
CS(=O)(=O)c1cc(C(F)(F)F)ccc1C(=O)c1cnoc1C1CC1,-2.96% (inactive),
CNC(=O)Oc1c(C(C)(C)C)cc(C)cc1C(C)(C)C,24.1% (inactive),
CC1CN1P(=O)(N1CC1C)N1CC1C (stereo not given),6.02% (inactive),
CC(Cl)(Cl)[N+](=O)[O-],2.16% (inactive),
O=C(N[C@H]1CN2CCC1CC2)c1cc2ccoc2cn1,-3.75% (inactive),
Cc1cccc(C#N)c1,1.72% (inactive),
CC1CCCCC1NC(=O)Nc1ccccc1 (stereo not given),,24.3 µM (active)
O=C(Oc1ccc(Br)cc1)N1CCN2CCC1CC2,6.71% (inactive),
COCC(=O)N(c1c(C)cccc1C)N1CCOC1=O,15.2% (inactive),
CCOC(=O)NC(=S)Nc1ccccc1NC(=S)NC(=O)OCC,,27.3 µM (active)
NC(=S)C(N)=S,-5.42% (inactive),
ClCCCN1CCN(c2cccc(Cl)c2)CC1,14.1% [at 42.5 µM] (inactive),
N#CC(CCc1ccc(Cl)cc1)(Cn1cncn1)c1ccccc1 (stereo not given),,19.3 µM (active)
Clc1cccc(N2CCNCC2)c1,7.47% [at 42.5 µM] (inactive),
COP(=S)(OC)Oc1c(Cl)cc(C)cc1Cl,,24.3 µM (active)
CCN(CC)CCOC(=O)C(C)(c1ccccc1)c1ccccc1,,13.3 µM (active)
BrCCCCCCBr,3.77% (inactive),
CC1(C(=O)Nc2ccc(O)c(Cl)c2Cl)CCCCC1,,19.3 µM (active)
O=[N+]([O-])c1cc(Cl)c(Cl)c(Cl)c1,17% (inactive),

SMILES,activation,Potency
CNC(=O)N(C)c1nc2ccccc2s1,,30.6 µM (active)
CCC1(c2ccccc2)C(=O)N=C(O)NC1=O (stereo not given),,53 µM (active)
CCOP(=S)(OCC)Oc1nc(Cl)n(C(C)C)n1,,6.86 µM (active)
CCOP(=O)(OCC)OP(=O)(OCC)OCC,-7.02% (inactive),
Cc1coc2c1CCC(C)C2 (stereo not given),,17.8 µM (active)
OC(c1ccc(F)cc1)(c1cncnc1)c1ccccc1Cl (stereo not given),,30.6 µM (active)
O=C(NCO)NCO,1.46% (inactive),
CCC(=O)C(CCN(C)C)(c1ccccc1)c1ccccc1,,16.8 µM (active)
CC1CCC(=O)O1 (stereo not given),-4.11% (inactive),
CC(C)(C)C(=O)C(Oc1ccc(Cl)cc1)n1cncn1 (stereo not given),,27.3 µM (active)
O=C(O)c1ccc2[nH]cc(CCCCN3CC=C(c4ccccc4)CC3)c2c1,-1.1% [at 42.5 µM] (inactive),
CC(C1CC1)C(O)(Cn1cncn1)c1ccc(Cl)cc1 (stereo not given),,27.1 µM (active)
COc1cc2c(cc1OC)[C@@]13CCN4CC5=CCO[C@H]6CC(=O)N2[C@H]1[C@H]6[C@H]5C[C@H]43,,21.7 µM (active)
COC(=O)C(c1ccccc1)C1CCCCN1 (stereo not given),27.6% (inactive),
COP(=S)(OC)Oc1ccc(S(N)(=O)=O)cc1,-14.7% [at 42.5 µM] (inactive),
COc1cc(OC)nc(Oc2cccc(Oc3nc(OC)cc(OC)n3)c2C(=O)O)n1,8.22% (inactive),
CC(C)(C)NCC(O)c1cc(Cl)c(N)c(Cl)c1 (stereo not given),-0.0213% [at 42.5 µM] (inactive),
CCN(CC)c1nc(C)cc(OP(=S)(OC)OC)n1,23% (inactive),
CCOP(=S)(Oc1cnc(C(C)(C)C)nc1)OC(C)C (stereo not given),,24.3 µM (active)
CCCSC(=O)N(CCC)CCC,-1.41% (inactive),
